From PubChem
HP1b binding inh – HP1-beta chromodomain-methylated histone interaction inhibition; P83916; AlphaScreen HP1-beta / biotin-H3K9me3 peptide binding; Potency, µM (doses to about 114 µM), without a hit: top-dose activity change, negative = inhibition, hits mostly inhibitors; actives 0.56% (n = 390,000); AID 540317; further: nearly all actives have a fitted effect of over 70% in size
Target sequence (P83916 whole entry, looked up): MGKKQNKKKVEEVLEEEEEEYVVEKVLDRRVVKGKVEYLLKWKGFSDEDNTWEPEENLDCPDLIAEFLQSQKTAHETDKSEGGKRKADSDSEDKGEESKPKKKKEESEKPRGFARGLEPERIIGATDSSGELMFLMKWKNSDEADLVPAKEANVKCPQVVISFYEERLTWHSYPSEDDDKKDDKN
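Compound inhibition of the preformed complex between 50 nM HP1-beta and 50 nM biotinylated H3K9me3 peptide was read by AlphaScreen. Buffer was PBS pH 7.4 with 0.01% Tween-20. Incubations ran 30 min at room temperature, with 10 ug/mL donor/acceptor beads.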
JMJD2A Tudor inh – blocks the human JMJD2A Tudor domain. actives 4.4% (n = 390,000). O75164. AlphaScreen JMJD2A-Tudor / H3K4me3 peptide binding. Potency, µM (highest dose often 114 µM), inactives show top-dose activity change, negative = inhibition, usual class: inhibitors; further: on the % scale 0 is the no-effect control and ±100 the full control effect; nearly all actives have a fitted effect of over 50% in size
G9a inh – inhibitors of human histone lysine methyltransferase G9a; Q96KQ7; G9a H3K9 monomethylation, AlphaScreen, 2 h; Potency, µM (top dose mostly 102 µM), for the others: top-dose activity, negative = inhibition, actives largely listed as inhibitors; actives 8.8% (n = 350,000); further: on the % scale 0 is the no-effect control and ±100 the full control effect; nearly all actives have a fitted effect of over 75% in size
Target sequence (Q96KQ7 913-1193 limits assumed): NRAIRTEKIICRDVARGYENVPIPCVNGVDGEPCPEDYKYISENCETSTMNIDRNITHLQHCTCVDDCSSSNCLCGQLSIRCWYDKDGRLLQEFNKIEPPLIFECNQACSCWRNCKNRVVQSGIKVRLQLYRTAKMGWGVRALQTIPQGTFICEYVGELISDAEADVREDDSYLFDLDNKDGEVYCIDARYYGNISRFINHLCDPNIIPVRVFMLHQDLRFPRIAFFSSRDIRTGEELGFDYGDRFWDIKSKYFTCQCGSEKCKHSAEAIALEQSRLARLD
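AlphaScreen read-out: biotin-H3K9 peptide (500 nM) methylation by 20 nM enzyme with 20 uM SAM, 2 h at room temperature after 15 min compound preincubation; anti-monomethyl H3K9 antibody plus donor/acceptor beads, 10 min dark.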
Sfp PPTase inh – Sfp phosphopantetheinyl transferase inhibition. Q9F4F7. Biochemical Sfp PPTase activity, qHTS. Potency, µM, without a hit: largest response in the series, negative = inhibition, hits mostly inhibitors. actives 3.5% (n = 310,000). AID 1490;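 further: the enzyme is Sfp with the accession as filed and its product quenches rhodamine fluorescence; 0% = enzyme reaction without inhibitor and -100% = no enzyme wells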
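With Hepes-Na pH 7.6 buffer containing 10 mM MgCl2, Sfp (15 nM) modified BHQ-2-YbbR (12.5 uM) using rhodamine-CoA (5 uM). Two reads 30 minutes apart at 525/598 nm yielded each well's rate.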
BAZ2B block – BAZ2B (human) inhibition; Q9UIF8; AlphaScreen BAZ2B-H3K14Ac peptide displacement; Potency, µM (top dose mostly 114 µM), inactives show top-dose activity change, negative = inhibition, actives largely listed as inhibitors; actives 4.4% (n = 360,000); AID 504333; further: on the % scale 0 is the no-effect control and ±100 the full control effect; nearly all actives have a fitted effect of over 60% in size
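AlphaScreen displacement: compounds (up to 110uM) incubated 30 min at room temperature with a preformed 50 nM BAZ2B/50 nM biotinylated H3K14Ac peptide complex in PBS pH 7.4 with Tween-20. Donor and acceptor beads at 10 ug/mL final added, 20 min light-protected before reading.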
The depositor's hits bear a star; ? = inconclusive; . = not tested or not shown; ! = repeats disagree; [ ] = remark or other dose. This is a sample that favours compounds with a hit; in the whole collection about 12% have one here. The call rests on the fitted dose curve; in most records, active means well fitted curve in the direction sought with a large enough effect; inconclusive means small, poorly fitted or top-dose-only effect, or another doubt; inactive means no such curve, though single readings can be large; an effect the other way counts as inactive or inconclusive. Potency means the concentration at half of the fitted maximal effect.

SMILES	HP1b binding inh	JMJD2A Tudor inh	G9a inh	Sfp PPTase inh	BAZ2B block
Cc1[nH]n(-c2ccccc2)c(=O)c1C=Nc1ccc(S(N)(=O)=O)cc1	-15%	-16%	?	7%	-22%
N#Cc1cc2c([nH]c1=S)CCCCCC2	?	3.2µM*	?	10µM*	-4%
Cc1ccc(C)c(-n2c(-c3ccncc3)n[nH]c2=S)c1	27%	11µM*	16µM*	1%	-20%
COc1ccc2cc(CCNC(=O)c3ccc(Br)o3)c(=O)[nH]c2c1	13%	-27%	50µM*	1%	6%
OC(Cn1ccnc1)c1ccc(Cl)cc1Cl (centres undefined)	14%	-12%	?	14%	-2%
CCCN1CN(Cc2ccccc2)CC2=C1CC(C)(C)CC2=O	57%	?	-1%[59 µM]	?	-11%
CSc1nc(=S)n(-c2cc(C)ccc2C)c(C)c1C(C)=O	26%	-11%	-4%[0.501 µM]	-9%	?
COc1ccc(N2CCN(CC(O)COc3ccccc3[N+](=O)[O-])CC2)cc1 (centres undefined)	?	28µM*	?	12%	?
O=C(O)CSc1c(O)c2ccccc2[nH]c1=O	27%	11µM*	4.5µM*	10µM*	14µM*
Cc1cc(C(=O)Nc2ncn[nH]2)ccc1[N+](=O)[O-]	54%	-24%	-7%[59 µM]	0%	50µM*
O=S(=O)(Cc1ccccc1)Nc1ccc(Br)cn1	63%	-3%	71µM*	33%	-14%
CCn1c(SCC(=O)N/N=C/C(C)=C/c2ccco2)nnc1-c1ccccc1	-16%	?	13%[59 µM]	-15%	?
Cn1c(=O)n(C)c2cc(NS(=O)(=O)c3ccc(C(C)(C)C)cc3)c(NCc3ccccc3)cc21	?	22µM*	14µM*	.	40µM*
O=C(C1=NN[C@@H]2C(=O)N(c3cccc(F)c3)C(=O)[C@H]12)c1cnccn1	36%	18µM*	20µM*	?	45µM*
COCCNc1nnc(Cc2ccc(OC)c(OC)c2)c(=O)[nH]1	31%	-5%	23%	5%	7%
Cc1cccc(C2NC(=O)c3c(sc4c3CCN(C)C4)N2)c1O (centres undefined)	6%	-22%	?	.	-14%
CCOC(=O)c1[nH]cnc1C(=O)Nc1ccc(Cl)cc1	34%	-8%	3%	10%	-15%
Nc1nnc(CSCc2ccc(Cl)cc2Cl)s1	9%	-4%	?	15%	4%
S=C(c1c[nH]c2ccccc12)N1CCOCC1	?	-26%	11µM*	22µM*	-20%
CCOc1ccc(N(CC(=O)Nc2cccnc2)S(=O)(=O)c2ccc(C)cc2)cc1	5%	-26%	?	.	-29%
Cc1ccc2nc(N(CCCN(C)C)C(=O)c3cc(-c4cccs4)nc4ccccc34)sc2c1	?	14µM*	40µM*	79µM*	25µM*
Cc1ccc(C)c(CN2C(=O)c3ccccc3S(=O)(=O)c3ccc(C(=O)NCCCN4CCCC(C)C4)cc32)c1 (centres undefined)	-2%	?	?	.	-39%
Cc1ccccc1NS(=O)(=O)c1cc(C(=O)NCc2ccncc2)ccc1Cl	42%	-5%	45µM*	7%	-24%
CC1C(=O)Nc2ccc(S(=O)(=O)NCc3ccc(N(C)C)cc3)cc2NC1=O (centres undefined)	41%	-10%	-25%[59 µM]	.	-14%
C=CCNC(=O)c1ccccc1NC(=O)c1ccccc1C	28%	4%	-11%[59 µM]	11%	3%
Oc1ccc2ccccc2c1C=Nc1ccc(N2CCOCC2)cc1	?	50µM*	?	-26%	40µM*
CCOC(=O)c1c(-c2cccs2)csc1NC(=O)CC(C)C	153%	77%	19%[12.7 µM]	-12%	36%
COc1ccccc1N1CCN(C(c2ccccc2)c2nnc(-c3ccccc3Cl)o2)CC1 (centres undefined)	47%	-22%	-12%[59 µM]	.	-27%
COc1ccccc1N1CCN(C(=O)c2cc(S(=O)(=O)N3CCC(C)CC3)cn2C)CC1	25%[57 µM]	-10%	-12%[59 µM]	.	-18%
